Screens: PubChem, National Center for Advancing Translational Sciences (NCATS)
NIH3T3 tox = NIH 3T3 cell cytotoxicity | NIH 3T3 viability, CellTiter-Glo ATP luminescence, 48-72 h | Potency, µM (series often up to 96.7 µM), hits mostly inhibitors | 4.3% of 94,000 active; note: nearly all actives have a fitted effect of over 55% in size
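First NIH 3T3 cells are plated at 400 cells/well; next compound is pinned in; then plates incubate 48 or 72 hr at 37 °C; finally CellTiter-Glo is added and luminescence read after 10 min.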
HEK293 tox = kills HEK 293 cells. HEK 293 viability, ATP luminescence (CellTiter-Glo), 48-72 h. Potency, µM (series often up to 115 µM), most hits filed as inhibitors. 6.6% of 94,000 active. AID 1345083; note: nearly all actives have a fitted effect of over 60% in size
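CellTiter-Glo luminescence (cellular ATP) was read after 48 or 72 hr of compound exposure at 37 degree Celsius. Cells were HEK 293 plated at 250 cells/well.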
NPR1 antag = blocks ANP-stimulated signaling of human Npr1 receptor; HEK293 hNpr1 GloSensor cGMP, ANP-stimulated luminescence; Potency, µM (series often up to 46.3 µM), most hits filed as inhibitors; 1.6% of 76,000 active; AID 1347048; calls by dose curve; note: nearly all actives have a fitted effect of over 60% in size
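HEK293 cells stably expressing human Npr1 and cGMP GloSensor pGS-40F, loaded 2 h with 2% GloSensor reagent, given compound 30 min at room temperature. Luminescence read before and 20 min after 0.1 nM hNppA.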
Luciferase inh = blocks purified firefly luciferase enzyme activity; P08659; purified P. pyralis luciferase, luminescence, biochemical; Potency, µM (series often up to 115 µM), most hits filed as inhibitors; 2.5% of 76,000 active; note: nearly all actives have a fitted effect of over 65% in size
Target sequence (P08659 whole entry, looked up): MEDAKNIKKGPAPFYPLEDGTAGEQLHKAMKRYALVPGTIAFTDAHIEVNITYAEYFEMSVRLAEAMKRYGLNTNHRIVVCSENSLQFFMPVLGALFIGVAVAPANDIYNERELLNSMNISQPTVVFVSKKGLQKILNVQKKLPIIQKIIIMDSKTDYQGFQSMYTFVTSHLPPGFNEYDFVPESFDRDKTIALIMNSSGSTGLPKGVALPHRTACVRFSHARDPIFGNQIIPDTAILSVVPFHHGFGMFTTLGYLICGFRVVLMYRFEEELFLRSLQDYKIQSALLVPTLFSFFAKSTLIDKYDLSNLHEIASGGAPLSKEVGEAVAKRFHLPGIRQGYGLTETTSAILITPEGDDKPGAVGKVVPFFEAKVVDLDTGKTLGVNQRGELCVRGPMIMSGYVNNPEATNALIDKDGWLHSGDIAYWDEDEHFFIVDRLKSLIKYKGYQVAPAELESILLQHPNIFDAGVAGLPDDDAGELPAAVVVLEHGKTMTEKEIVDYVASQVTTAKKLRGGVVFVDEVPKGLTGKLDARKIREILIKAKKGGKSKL
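Luminescence read by CCD imaging after purified firefly luciferase (10nM final) was added to substrate buffer holding 10uM D-luciferin and 10uM ATP, pH 7.5, pre-dosed with compound.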
Of the large screens only hits and unclear results are named; the others gave an inactive call; ! = a repeat was not active. Only some compounds are listed: those with a hit (about 11% of all), similar ones and a draw of the others. Unless noted, calls come from the whole dose curve; as a rule, active = well fitted curve in the direction sought with a large enough effect; inconclusive = small, poorly fitted or top-dose-only effect, or another doubt; inactive = no such curve, though single readings can be large; an effect the other way counts as inactive or inconclusive.

CC1(C)[C@H](Cc2cc(COc3ccccc3)on2)C[C@@H]1NC(=O)Cc1ccccc1	NIH3T3 tox 56.2µM, HEK293 tox 56.2µM, NPR1 antag inconclusive
Cn1ccc2c(C(=O)NCc3cccnc3)nc(-c3cnn(Cc4ccccc4)c3)cc21	NIH3T3 tox inconclusive, HEK293 tox 63.1µM
Cc1ccccc1C(=O)N1CCC(CCC(=O)N2CCN(c3ccccn3)CC2)CC1	HEK293 tox inconclusive, Luciferase inh 31.6µM
COc1ccc(CN2CC3(COCC2=O)CN(c2ccc(C(F)(F)F)cn2)C3)cc1F	NIH3T3 tox inconclusive, HEK293 tox inconclusive
CN(C)C(=O)N1CCN(C(=O)c2nc3cccnc3n(C3CC3)c2=O)CC1	none (no result: NPR1 antag, Luciferase inh)
CCC(C)NC(=O)N1CCC2(CC1)CN(Cc1ccc(OC)cc1)C2=O (centres undefined)	none (no result: NPR1 antag, Luciferase inh)
CC(=O)Nc1ccc(NC(=O)c2cc3n(n2)CC(c2ccc(Cl)cc2)OC3)cc1 (centres undefined)	HEK293 tox inconclusive
CC(C)N1CCC(F)(c2nc(-c3ccccc3)no2)CC1	HEK293 tox inconclusive
CC(C)C[C@@H]1N[C@H](C(=O)NCc2ccco2)Cc2cn(Cc3nccn3C)c3cccc1c23	NIH3T3 tox inconclusive, HEK293 tox 32µM
Nc1ccc(CN2CCCC3(Cc4ccccc4CNC3=O)C2)cc1 (centres undefined)	none (no result: NPR1 antag, Luciferase inh)
O=C(NCc1ccc(F)cc1)C1CCCCN1Cc1ccc(-c2ccsc2)cc1 (centres undefined)	NIH3T3 tox inconclusive, HEK293 tox 39.8µM (no result: NPR1 antag, Luciferase inh)
COc1ccccc1Nc1ccnc(N2CCCC(C(=O)N3CCCCC3)C2)n1 (centres undefined)	NIH3T3 tox 35µM, HEK293 tox 35µM (no result: NPR1 antag, Luciferase inh)
COc1ccc(CNC(=O)c2ccc(-c3ccc(N4CCSCC4)nc3)cc2)cc1OC	NIH3T3 tox inconclusive, HEK293 tox inconclusive, NPR1 antag 10µM, Luciferase inh inconclusive
COc1cccc(C(=O)NCCNC(=O)c2cccc(-c3ccc(C(F)(F)F)cc3)c2)c1	none (no result: NPR1 antag, Luciferase inh)
CCC(CC)C(=O)N1CCC(Oc2nccnc2N(C)C)C1 (centres undefined)	HEK293 tox inconclusive, Luciferase inh 35µM
COCCNc1ccc(-c2noc([C@@H]3CCCN3Cc3ccccc3F)n2)cn1	HEK293 tox inconclusive
COc1cccc(NC(=O)C2(C)CN(C)Cc3ccc(NCc4ccccc4)nc32)c1 (centres undefined)	NIH3T3 tox 40µM, HEK293 tox inconclusive
CN(Cc1ccccc1C(F)(F)F)C(=O)c1ccc(C(F)(F)F)cc1	NIH3T3 tox inconclusive, HEK293 tox inconclusive
COc1cccc(-c2cc(C(=O)N3CCC(Cn4cccn4)CC3)[nH]n2)c1	NIH3T3 tox inconclusive, Luciferase inh 32µM
O=C(CNC(=O)c1ccc(-c2cnc3ccccc3c2)cc1)NCc1ccc(F)cc1F	HEK293 tox inconclusive (no result: NPR1 antag, Luciferase inh)
Cc1nc(CN2C(=O)OC3(CCN(C(=O)c4ccnn4C)CC3)C2(C)c2ccccc2)cs1 (centres undefined)	NIH3T3 tox 32µM
Cc1cccc(C)c1-c1cc(C(=O)NCc2ccc(C(F)(F)F)cc2)c2cnn(C)c2n1	NIH3T3 tox 14µM, HEK293 tox 22µM (no result: NPR1 antag, Luciferase inh)
COc1ccccc1-c1cc(C(=O)N2CCN(C(C)=O)CC2)c2cnn(C)c2n1	none (no result: NPR1 antag, Luciferase inh)
Cc1ccc(NC(=O)C2CCN(C(=O)c3ncn4c3COC(c3ccc(F)cc3)C4)CC2)c(C)c1 (centres undefined)	Luciferase inh 35µM
CCOC(=O)C[C@@H]1C[C@@H](C(C)C)[C@H](CNC(=O)c2ccncc2)C=C1C	NIH3T3 tox inconclusive, HEK293 tox 89.1µM, NPR1 antag inconclusive
O=C(c1ccc(Cl)cc1)N1CC2(CCCN(Cc3ccccn3)C2)Cc2ccccc21 (centres undefined)	NIH3T3 tox inconclusive, HEK293 tox 32µM (no result: NPR1 antag, Luciferase inh)
Cc1ccc2c(N3CCC(CO)(CN4CCCC4)CC3)ccnc2c1C	NIH3T3 tox inconclusive, HEK293 tox inconclusive
Cc1nc(CN2C(=O)OC3(CCN(C(=O)c4scnc4C)CC3)C2(C)c2ccccc2)cs1 (centres undefined)	NIH3T3 tox 28µM
CN(C)C(=O)c1cc(-c2ccc(Cl)cc2Cl)c2cnn(C)c2n1	none (no result: NPR1 antag, Luciferase inh)
CC(=O)N1CCN(C(=O)C2CCCN(Cc3cccc(-c4ccc(F)cc4F)c3)C2)CC1 (centres undefined)	HEK293 tox inconclusive (no result: NPR1 antag, Luciferase inh)
COc1cncc(Nc2cnc3ccc(N(C)Cc4ccc(F)cc4)nn23)c1	NIH3T3 tox inconclusive, HEK293 tox inconclusive, NPR1 antag inconclusive
